Experimental data: PubChem BioAssay AID2314 (National Center for Advancing Translational Sciences (NCATS), 2010)
In all, about 300,000 compounds went through this assay and about 37,000 (12%) were called active. Many of the other results were omitted from the sample, so actives are more common in it than they were. Values without a mark were called inactive. Rule as the data show it: active = max response mostly above about 13% (no sharp cut-off); inactive = mostly below about 14%.

Assay: Cycloheximide Counterscreen for Small Molecule Inhibitors of Shiga Toxin; also: read at 38.3 µM for the half of the compounds with a filed dose; 0% is about no effect
Settings: cell reporter, cycloheximide protein synthesis inhibition counterscreen; active compounds read high
`O=S(=O)(Nc1ccc(Cl)cn1)c1cnc(Cl)c(Br)c1` showed a max response of -1.38%. With `CCOC(=O)c1c(NC(=O)CNC2CCCc3ccccc32)sc(C(N)=O)c1C` (stereo not drawn) the max response was 9.96%. For `O=C(COc1cccc(F)c1)Oc1ccc(C(=O)c2ccccc2)cc1`, the max response was 15.6%. `COc1ccc(Cl)cc1C(=O)NCC#N` gave a max response of -1.71%. Compound `S=C(Nc1cccnc1)Nc1ccccn1` has a max response of -1.56%. `Cc1cc2ccccn2c1C(=O)c1cccc(F)c1` gave a max response of -1.02%. Work on `COCC1CCN(C(=O)C2CCC(=O)N(CC3CCCCC3)C2)CC1` (stereo not drawn) yielded a max response of -2.01%. `COC(=O)c1c(NC(=O)C2CC(C)=C(C)CC2C(=O)O)sc2c1CCCCC2` (stereo not drawn) showed a max response of -1.42%. Compound `COc1ccc(N(CC(=O)NC(C)(C)C)C(=O)c2ccco2)cc1` has a max response of 1.33%. Compound `Cc1ccccc1Nc1scc(-c2ccc(Br)cc2)[n+]1-c1ccccc1C` has a max response of 12.1%. In the case of `CCC1S/C(=N/N=C/c2ccco2)NC1=O` (stereo not drawn), the max response is reported as 0.781%. With `O=C(CN1CCC(NC(=O)Nc2ccccc2)CC1)Nc1cccc([N+](=O)[O-])c1` the max response was -2.36%. Compound `O=C(Nc1ccncc1)c1ccccc1[N+](=O)[O-]` has a max response of -7.9%. Compound `CCc1cc(=O)oc2cc(C)cc(OCC(=O)N3CCC[C@@H]3C(=O)O)c12` has a max response of -2.38%. `COc1ccc(CCNS(=O)(=O)c2cc3c(cc2C)NC(=O)CO3)cc1OC` gave a max response of -0.971%. With `Cc1ccc(C(=O)NC2CCN(C(=O)Nc3ccc(F)cc3)CC2)cc1` the max response was -5.94%. With `Cc1ccc(-n2nc3cc(C)c(NC(=O)c4cccnc4)cc3n2)cc1` the max response was 15.8% (active). Compound `O=C(C1CCCO1)N(c1ccc(F)cc1)C1C=CS(=O)(=O)C1` (stereo not drawn) has a max response of -9.85%. `O=C(NN1C(=O)C2C3C=CC(C4CC34)C2C1=O)c1ccc(Cl)cc1` (stereo not drawn) gave a max response of 3.35%. In the case of `Cc1ccc(NS(=O)(=O)c2ccc(C(C)(C)C)cc2)cn1`, the max response is reported as -1.83%. In the case of `COc1ccc(C2CC(=O)NC(=O)C2)cc1`, the max response is reported as 5.71%. Compound `CCCCNC(=O)N1CCCC(N(C)CCc2ccc(OC)c(OC)c2)C1` (stereo not drawn) has a max response of -0.786%. Compound `O=C(Nc1ccc(N2CCN(C(=O)c3ccccc3)CC2)c(Cl)c1)c1ncn[nH]1` has a max response of -0.606%. `CS(=O)(=O)Nc1cccc(C2=NN(S(=O)(=O)c3ccccc3)C(c3cccs3)C2)c1` (stereo not drawn) showed a max response of -3.68%. In the case of `COc1ccc(-c2c(C#Cc3ccccc3)c3ccccc3n2C)cc1`, the max response is reported as 40% (active). `Cn1c(-c2ccc(F)cc2)cnc1SCC(=O)NNC(=O)Cc1ccccc1` showed a max response of -0.376%. Compound `N#C/C=C/N1CCN(Cc2ccc3c(c2)OCO3)CC1` has a max response of -4.02%. In the case of `COc1ccccc1Cc1nc(-c2ccc(C)cc2)no1`, the max response is reported as 35.3% (active). For `O=C(O)c1ccc(S(=O)(=O)N2CCOCC2)o1`, the max response was -6.82%. For `O=C(Cc1cccs1)Nc1nnc(C2CC2)s1`, the max response was 8.46%. For `CC1=CC(=C(C#N)c2nc3ccccc3s2)C=C(C)N1c1ccc(F)cc1F`, the max response was 11.6% (active). `CN(C(=O)COC(=O)c1nc(Cl)ccc1Cl)C1CCS(=O)(=O)C1` (stereo not drawn) gave a max response of -1.17%. `NC(=O)c1c(NC(=O)CSc2nnc(-c3ccco3)n2N)sc2c1CCCC2` gave a max response of 5.01%. With `O=C(CSc1nc2ccccc2o1)N1CCN(c2ccc(Cl)cc2)CC1` the max response was 3.68%. Work on `Cc1ccc(C)c(NC(CC(=O)c2ccccc2)C(=O)OCC(=O)c2cccs2)c1` (stereo not drawn) yielded a max response of -1.02%. In the case of `Cn1c(SCC(=O)N2CCCC2)nnc1-c1cccs1`, the max response is reported as 11.6%. In the case of `O=C(CN1CCN(S(=O)(=O)c2ccc(Cl)s2)CC1)NCc1ccc(Cl)cc1`, the max response is reported as 30.7% (active). For `COc1ccc(-c2csc(N3CCN(Cc4ccc5c(c4)OCO5)CC3)n2)cc1`, the max response was -4.44%. For `C[n+]1cc(-c2ccccc2)oc1-c1ccccc1`, the max response was 52.4% (active). `CCc1ccc(OCC2c3cc(OC)c(OC)cc3CCN2C(C)=O)cc1` (stereo not drawn) gave a max response of -2.66%. `CCO[C@@H]1OC(C(=O)NC2CC2)=C[C@H](C)[C@H]1CCCO` gave a max response of -1.17%. `Cc1nc2nc(SCC(=O)Nc3cccc(F)c3)[nH]c2cc1Br` gave a max response of 1.17%. `COc1ccc(S(=O)(=O)NCCCCOc2ccc(Cl)cc2)cc1` showed a max response of -3.02%. With `O=C(Nc1cccnc1)c1noc2c1CCCCC2` the max response was 32.5% (active). In the case of `COCCCNC(=S)N(CCN(C)C)Cc1cc2cc3c(cc2[nH]c1=O)OCCO3`, the max response is reported as 6.79%. Compound `Cc1ccc(-n2nc3c(c2NC(=O)c2ccc4c(c2)OCO4)CSC3)c(C)c1` has a max response of -1.7%. With `Cc1ccc(N/N=C2\COC(C)(C)CC2=O)cc1` the max response was 73.1% (active). `O=C(c1cccc(Br)c1)N1CCN(C2=NS(=O)(=O)c3ccccc32)CC1` gave a max response of -3.24%. For `Cc1ccc(NC(=O)Cc2nnc(SCC(=O)Nc3nncs3)n2C)cc1`, the max response was -3.09%. With `COC(=O)c1sccc1NC(=O)c1ccc(Cl)cc1` the max response was -0.926%. `COc1ccc(CNC(=O)CN(Cc2ccc(Cl)cc2)S(C)(=O)=O)cc1` gave a max response of -2.61%. Compound `Cn1c(SCC(=O)N2CCOCC2)nnc1-c1ccc2ncccc2c1` has a max response of -0.963%. Compound `COc1ccc(C(=O)CC(=O)C(=O)Nc2cc([N+](=O)[O-])ccc2OC)cc1` has a max response of -2.37%. `NC(=S)Nc1c(Cl)cccc1Cl` showed a max response of 4.66%. For `Cc1cccc(-n2cnc(C(=O)Nc3cccnc3)c2)n1`, the max response was 25.5% (active). In the case of `Cc1cc(OCCCC(=O)NCCN2C(=O)S/C(=C\c3cccnc3)C2=O)ccc1Cl`, the max response is reported as -1.74%. With `Cc1cc(C)nc(Nc2n[nH]c(-c3ccccc3N)n2)n1` the max response was 52% (active). Work on `O=[N+]([O-])c1ccccc1NCc1ccccc1Cl` yielded a max response of 0.768%. `O=C(Nc1cccc(-c2cccc(Cl)c2)c1)C1CCN(C2CCC2)CC1` gave a max response of -5.18%. In the case of `O=C(Nc1nnc(C2CC2)s1)c1cc(Cl)sc1Cl`, the max response is reported as 12.2% (active). For `COc1ccc(CNC(=O)C(NS(=O)(=O)c2cccc3nsnc23)C(C)C)cc1` (stereo not drawn), the max response was 2.57%. For `C=C1CCN(C(CC(C)C)C(=O)N2CCOCC2)S(=O)(=O)c2ccccc21` (stereo not drawn), the max response was 4.95%. For `CCOc1ccc(OCc2ccc(C(=O)Nc3cccc(C)n3)o2)cc1`, the max response was 21.2% (active). For `Cc1cccc(C2c3[nH]c4ccccc4c3CCN2C(=O)c2cc(-c3cccn3C)n[nH]2)n1` (stereo not drawn), the max response was -3.03%. For `CCn1ccnc1CN(C)C(=O)c1cc(COc2ccc(Cl)cc2OC)on1`, the max response was 39.1% (active). With `O=C(Nc1ccc(F)cc1)c1cccnc1N1CCOCC1` the max response was -3.65%. With `O=C(COC(=O)c1cccs1)NCc1cccs1` the max response was 16.3% (active). In the case of `CC(=O)N(c1ccc2oc(=O)sc2c1)S(=O)(=O)c1ccc(C)cc1`, the max response is reported as -5.66%. Compound `COc1ccccc1C(=O)NC(CCSC)C(=O)NNC(=O)c1csc(N2CCOCC2)n1` (stereo not drawn) has a max response of -1.29%. With `O=C(c1ccc(F)cc1)N1CCC(n2nnc3ccccc32)CC1` the max response was 50% (active). `NC(=O)CC(NC(=O)Cc1ccc(Br)cc1)c1ccc(NC2CC3CCC2C3)c([N+](=O)[O-])c1` (stereo not drawn) gave a max response of 8.14%. With `CCOC(=O)C1CCCN(CCSc2ccc(C)cc2)C1` (stereo not drawn) the max response was 0.771%. `COc1cc(/C=N/NC(=O)CNC(=O)c2ccncc2)ccc1OC(C)=O` gave a max response of -4.24%. Work on `COc1ccc(-n2cc(CNC3CCOCC3)c(-c3cccc(F)c3)n2)cc1` yielded a max response of 1.41%. With `Cn1ccc(NC(=O)Nc2ccc(Cl)cc2)n1` the max response was 36.8% (active). In the case of `Cc1oc2c(F)c(F)c(F)c(F)c2c1S(=O)(=O)Nc1cccc(C(F)(F)F)c1`, the max response is reported as 2.32%. Work on `O=C(CN(C(=O)c1csnn1)c1ccc(Br)cc1)NC1CCCC1` yielded a max response of -2.24%. Compound `COc1ccc(-c2nnc3n2CCCCC3)cc1` has a max response of -0.714%. `O=C(c1ccc(Br)o1)N(c1ccccn1)C1CCCCC1` gave a max response of 0.638%. Work on `Fc1ccc2nc(-c3ccccc3)nc(SCc3nnc(-c4ccccc4)o3)c2c1` yielded a max response of -4.64%. `CCOC(=O)N1CCC(N2Cc3cccc(C(=O)Nc4c(C)cccc4CC)c3C2=O)CC1` gave a max response of -3.86%. Work on `COC(=O)c1sccc1NC(=O)c1cc(OC)c(OC)c(OC)c1` yielded a max response of 1.99%. With `Cc1cc(C)cc(NC(=O)CSc2ccccc2)c1` the max response was 18.6% (active). `CCOC(=O)/C(C#N)=C/c1cn(CCC(=O)O)nc1-c1ccc(Br)cc1` gave a max response of -0.95%. With `Cc1cc(C)nc(NC(=O)C(C)N2C(=O)c3ccccc3C2=O)n1` (stereo not drawn) the max response was -0.537%. Compound `CN(C(=O)CCNC(=O)Cn1ccc2ccccc2c1=O)c1ccc(Br)cc1` has a max response of -6.96%. Compound `Cc1ccc2cc(CCNC(=O)c3c(-c4ccccc4Cl)noc3C)c(=O)[nH]c2c1` has a max response of -3.51%. `CCCCC(=O)N/N=C(\C)CC(=O)Nc1cc(Cl)ccc1OC` showed a max response of -1.06%. `Cc1cc(C)cc(Oc2c(C(F)(F)F)oc3cc(OCC(=O)O)ccc3c2=O)c1` showed a max response of -1.36%. In the case of `O=c1c2ccccc2c(-c2ccc(Br)cc2)nn1Cc1ccccc1`, the max response is reported as -1.69%. `CCN(CC)CCCNC(=O)CCc1ccccc1` showed a max response of 10.2%. `CCc1ccccc1NC(=O)c1ccc2snnc2c1` gave a max response of -0.462%. `COc1ccc(OCc2nnc3n2N=C(c2ccccc2)C(CC(=O)O)S3)cc1` (stereo not drawn) gave a max response of -4.15%. For `Cc1nc(-c2nnc(SCC(=O)Nc3cc(C(F)(F)F)cc(C(F)(F)F)c3)n2C)cs1`, the max response was -0.852%. For `CC(=O)c1ccc(OC(=O)N2CCOCC2)cc1`, the max response was 11.8%. For `CCOC(=O)c1ccc2[nH]c3c(c2c1)CCCC3NC=O` (stereo not drawn), the max response was 13.2% (active). With `Cc1cc(N)n2nc(-c3ccc(C(C)(C)C)cc3)cc2n1` the max response was 46.8% (active). For `Cc1cc(=O)oc2c(C)c(OCC(=O)NCCc3ccc(S(N)(=O)=O)cc3)ccc12`, the max response was -1.87%.
